Screening data deposited in PubChem by several laboratories.
In the library only some 27% were active in any assay of this set; here they are far more common.
Cav3 T inh: blocks human Cav3.2 T-type calcium channel. O95180. Cav3.2-expressing cells, Fluo-4 calcium fluorescence FDSS; active compounds read low. B-score at 10 µM. 4% of 100,000 active. AID 449739;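 active = single-dose well whose peak fluorescence ratio is a statistical outlier from its plate by either plate-standardised score or position-corrected B-score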
CYP2C9 inh: inhibitors of human CYP2C9. P11712. CYP2C9 Supersomes, luciferin-H conversion, luminescence. inhibition, % at 5 µM. 20% of 96,000 active;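 active = blocking of liver enzyme CYP2C9 beyond about 50% at 5 µM, limit read from the data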
Target sequence (P11712 whole entry, looked up): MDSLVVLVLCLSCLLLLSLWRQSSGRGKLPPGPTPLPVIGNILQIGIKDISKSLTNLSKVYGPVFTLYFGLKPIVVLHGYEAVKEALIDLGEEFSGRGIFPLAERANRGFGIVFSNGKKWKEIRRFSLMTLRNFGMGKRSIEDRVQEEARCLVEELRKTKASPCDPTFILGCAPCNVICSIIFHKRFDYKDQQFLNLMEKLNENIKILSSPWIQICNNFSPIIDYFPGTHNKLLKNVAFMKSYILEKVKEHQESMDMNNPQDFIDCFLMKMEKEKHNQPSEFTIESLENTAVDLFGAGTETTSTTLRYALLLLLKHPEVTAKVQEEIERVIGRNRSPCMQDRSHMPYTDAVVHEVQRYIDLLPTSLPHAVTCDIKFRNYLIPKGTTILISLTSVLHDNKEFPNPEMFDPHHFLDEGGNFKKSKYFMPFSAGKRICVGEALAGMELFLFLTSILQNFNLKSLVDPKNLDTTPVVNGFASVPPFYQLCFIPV
CYP2C19 activ: increases human CYP2C19 enzyme activity; recombinant CYP2C19, luciferin-H EGE luminescence; active compounds read high; 0 = fully inhibited enzyme, 1 = untreated enzyme; activation factor at 5 µM; 96,000 tested, under 10 active; AID 1025;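 active = activation factor of at least 2 at 5 µM in the primary screen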;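 note: 0 = wells with 2.5 mM tranylcypromine and 1 = vehicle-only wells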
CYP2C19 inhib: human CYP2C19 inhibition | P33261 | CYP2C19 Supersomes, luciferin-H EGE luminescence, 30 min | inhibition, % at 5 µM | 21% of 96,000 active | AID 778;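 active = CYP2C19 inhibition above a set limit at 5 µM in the primary screen, cut at about 50% in these data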;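 note: plate controls were negative control wells for no effect and 2.5 mM tranylcypromine positive control for full effect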
CYP2C9 activ: increases human cytochrome P450 2C9 activity; activation factor at 5 µM; recombinant CYP2C9, luciferin-H conversion, luminescence; active compounds read high; factor 1 = untreated enzyme, 0 = blocked; P11712; 1.4% of 96,000 active; AID 1024;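 active = activation factor of 2 or more for CYP2C9 at a 5 µM dose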;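 note: 0 = sulfaphenazole-blocked wells and 1 = vehicle-only wells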
* marks the source's active call; other numbers are inactive results.

`COc1ccccc1C1CN=NC12CCCc1ccccc1C2=O` (stereo not given) gave Cav3 T inh -4.7*, CYP2C9 inh 51*, CYP2C19 activ 0.3, CYP2C19 inhib 71* and CYP2C9 activ 0.5.
C=CCNc1nc2c(c(=O)[nH]c(=O)n2C)n1Cc1cccc(C)c1 was read as Cav3 T inh 0.065.
`S=c1[nH]ncn1/N=C/c1cccc(Oc2ccccc2)c1` gave Cav3 T inh -0.18, CYP2C9 inh 50, CYP2C19 activ 0.4, CYP2C19 inhib 61* and CYP2C9 activ 0.5.
For CC(O)[C@H]1CNC(=O)C(=O)N1CCc1cccc2ccccc12 (stereo not given in full) the results were Cav3 T inh 0.59.
`CC(C)Sc1nc2c(c(=O)n(C)c(=O)n2C)n1Cc1ccc(Cl)cc1` gave Cav3 T inh -4.5*, CYP2C9 inh 24, CYP2C19 activ 0.7, CYP2C19 inhib 32 and CYP2C9 activ 0.8.
Screening CCCCNC(=O)CC1N=C2c3ccccc3N=C(SCC(=O)Nc3ccc(OC)cc3)N2C1=O (stereo not given) returned Cav3 T inh 0.73, CYP2C9 inh 60*, CYP2C19 activ 0.8, CYP2C19 inhib 18 and CYP2C9 activ 0.4.
Screening CCCCCCN1C=CC(=C/C=C(\C#N)C(=O)OCC)C=C1 returned Cav3 T inh -3.3*, CYP2C9 inh 60*, CYP2C19 activ 0.7, CYP2C19 inhib 28 and CYP2C9 activ 0.4.
`O=C(Cn1cc(C(=O)C2CC2)c2ccccc21)NC1CCCC1` gave Cav3 T inh 1, CYP2C9 inh 43, CYP2C19 activ 1, CYP2C19 inhib -2 and CYP2C9 activ 0.6.
CCn1c(CSc2nc3ccccc3s2)nnc1SCC(=O)c1ccc(O)c(O)c1 was read as Cav3 T inh -1.2, CYP2C9 inh 14, CYP2C19 activ 0.6, CYP2C19 inhib 37 and CYP2C9 activ 0.9.
c1ccc(-c2ccccc2-n2cnnn2)cc1 was read as Cav3 T inh -0.24, CYP2C9 inh 18, CYP2C19 activ 0.6, CYP2C19 inhib 43 and CYP2C9 activ 0.8.
Screening CC(C)NC(=O)CCNS(=O)(=O)c1ccc(Br)cc1 returned Cav3 T inh -2.5, CYP2C9 inh -76, CYP2C19 activ 0.5, CYP2C19 inhib 50* and CYP2C9 activ 1.8.
CCC(=O)Nc1cc(-c2nn(CC(=O)N3CCCCC3)c(=O)c3ccccc23)ccc1N1CCOCC1 was read as Cav3 T inh 0.79, CYP2C9 inh 28, CYP2C19 activ 0.8, CYP2C19 inhib 15 and CYP2C9 activ 0.7.
CCN1C(=O)C(CC(=O)N2CCN(C(c3ccccc3)c3ccccc3)CC2)N(CC)C1=O (stereo not given) was read as Cav3 T inh 0.6, CYP2C9 inh 6, CYP2C19 activ 0.9, CYP2C19 inhib 10 and CYP2C9 activ 0.9.
For COc1ccccc1-c1nnc(SCC(=O)NC2CCCCC2)o1 the results were Cav3 T inh 0.47, CYP2C9 inh -93, CYP2C19 activ 0.5, CYP2C19 inhib 54* and CYP2C9 activ 1.9.
Cc1cc(C)n(-c2nc(SCC(=O)NCC3CCCO3)c3c4c(sc3n2)CCCC4)n1 (stereo not given) was read as CYP2C9 inh 85*, CYP2C19 activ 0.4, CYP2C19 inhib 63* and CYP2C9 activ 0.2.
`COc1ccc(C(=O)NCCCc2nc3ccccc3n2Cc2cc(C)ccc2C)cc1OC` gave Cav3 T inh -1.3.
`COc1ccccc1-c1cc(C(=O)Nc2cccnc2)no1` gave CYP2C9 inh -109, CYP2C19 activ 0.7, CYP2C19 inhib 27 and CYP2C9 activ 2.1*.
For CC1Oc2ccccc2N(CC(=O)c2cccc(Cl)c2)C1=O (stereo not given) the results were Cav3 T inh -1.9, CYP2C9 inh 93*, CYP2C19 activ 0, CYP2C19 inhib 97* and CYP2C9 activ 0.1.
For COC(=O)C1=NN(N=O)C2(CC(=O)N(c3cc(C)cc(C)c3)C2=O)C1 (stereo not given) the results were CYP2C9 inh 11, CYP2C19 activ 0.9, CYP2C19 inhib 6 and CYP2C9 activ 0.9.
Screening O=C1[C@H]2[C@H](C=CC[C@H]2C(=O)N2CCOCC2)CCN1Cc1ccccc1 returned Cav3 T inh -1.
Cc1cc(=O)oc2cc(OCc3cc4c(cc3Cl)OCO4)ccc12 was read as Cav3 T inh -1.4, CYP2C9 inh 30, CYP2C19 activ 0.9, CYP2C19 inhib 15 and CYP2C9 activ 0.7.
O=C(Nc1nc(-c2cccs2)cs1)c1ccc(Cl)s1 was read as Cav3 T inh -4.1*.
`COc1cc(/C=N/NC(=O)c2cnn3c(C)cc(-c4ccccc4)nc23)ccc1O` gave Cav3 T inh 0.45, CYP2C9 inh 34, CYP2C19 activ 0.8, CYP2C19 inhib 21 and CYP2C9 activ 0.7.
Screening CCC/C(=N/NC(=O)c1csc(C)c1C)c1ccc(Cl)s1 returned Cav3 T inh -1.1, CYP2C9 inh 0, CYP2C19 activ 0.7, CYP2C19 inhib 31 and CYP2C9 activ 1.
For COc1cccc(-c2ncc3ccccn23)c1 the results were Cav3 T inh 0.2.
Screening Nc1c(C(=O)c2ccccc2)sc2snc(SCC(=O)c3ccccc3)c12 returned Cav3 T inh -2.8, CYP2C9 inh 83*, CYP2C19 activ 0.7, CYP2C19 inhib 26 and CYP2C9 activ 0.2.
COC(=O)c1c(C)oc2ccc(NS(=O)(=O)c3cccs3)cc12 was read as Cav3 T inh -4.9*, CYP2C9 inh 92*, CYP2C19 activ 0, CYP2C19 inhib 97* and CYP2C9 activ 0.1.
`O=C(CCCCCN1C(=O)c2ccccc2C1=O)NCc1ccco1` gave CYP2C9 inh 60*, CYP2C19 activ 0.8, CYP2C19 inhib 22 and CYP2C9 activ 0.4.
`Cc1nnc(NCCc2ccccc2)n(N)c1=O` gave Cav3 T inh 0.13, CYP2C9 inh -7, CYP2C19 activ 1.1, CYP2C19 inhib -11 and CYP2C9 activ 1.1.
CCOC(=O)Cn1c(=O)c2c(nc(N3CCCCC3)n2C)n(C)c1=O was read as Cav3 T inh 3.1, CYP2C9 inh 55*, CYP2C19 activ 0.9, CYP2C19 inhib 12 and CYP2C9 activ 0.5.
`Cc1ccc(NC(=O)CCn2c(=O)oc3ccccc32)c(C)c1` gave Cav3 T inh 0.8, CYP2C9 inh 5, CYP2C19 activ 0.7, CYP2C19 inhib 29 and CYP2C9 activ 1.
Screening COC(=O)/C(=C\C(=O)c1ccccc1)Nc1cccc(C(F)(F)F)c1 returned Cav3 T inh -1, CYP2C9 inh 46, CYP2C19 activ 0.9, CYP2C19 inhib 13 and CYP2C9 activ 0.5.
